Inconclusive results are not listed. A call without a number means that no potency is given here. Active and inactive are the calls of the source. Unless noted, calls follow the shape of the dose curve; as a rule, active = well fitted curve in the direction sought with a large enough effect; inconclusive = small, poorly fitted or top-dose-only effect, or another doubt; inactive = no such curve, though single readings can be large; an effect the other way counts as inactive or inconclusive.
Assays:
[1] = biological target: Ferritin light chain (Equus caballus) (UniProt P02791); assay: qHTS Validation Assay for Identification of Novel General Anesthetics (AID 2323); also: series mostly up to about 77 µM
Outline: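 10 uM horse-spleen apoferritin + 1-AMA (50% saturated, PBS); cpd pin-transferred, 10 min RT. Ex 380/Em 535 nm endpoint. Activity normalized between free 1-AMA and 1-AMA/apoferritin; 4-parameter Hill fit of concentration-response.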

[2] = biological target: ATP-dependent DNA helicase Q1 (Homo sapiens) (UniProt P46063); assay: qHTS Validation Assay for Inhibitors of RecQ-Like Dna Helicase 1 (RECQ1) (AID 2353); also: potency is read from the fitted curve at half-maximal effect
Outline: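 RECQ1T1 50 nM; forked duplex (20 bp + 30-nt ss tails) 200 nM, ATP 2 mM final; pH 8.0, 2 mM MgCl2, 2.5 ug/ml poly(dI-dC); 15 min compound preincubation; discontinuous kinetic read over 2 h at RT.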

[3] = Cytometric Cell-Based qHTS for Inhibitors of the mTORC1 Signaling Pathway in MEF (Tsc2-/-, p53-/-) Cells (AID 2660); also: potency is read from the fitted curve at half-maximal effect
Outline: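 Cells are plated, treated with compound for 24 hrs at 37 degree Celsius, then fixed, blocked and immunostained for phospho-rpS6 Ser235/236. Propidium iodide counterstain follows. Per-well % positive cells is derived from the PI-normalized phospho-S6 signal.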

[4] = High Content Imaging Cell-Based qHTS for Inhibitors of the mTORC1 Signaling Pathway in MEF (Tsc2-/-, p53-/-) Cells (AID 2666);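 also: percent of cells scored positive for phospho-rpS6 Ser235/236 immunostaining by imaging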; also: potency is read from the fitted curve at half-maximal effect
Outline: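 Inhibition of rpS6 phosphorylation is measured by immunofluorescence imaging in empty-vector Tsc2-/-, p53-/- mouse embryonic fibroblasts after 24 hrs compound exposure at 37 degree Celsius. Results are reported as % positive cells per well.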

[5] = High Content Imaging Cell-Based qHTS for Inhibitors of the mTORC1 Signaling Pathway in MEF Cells (AID 2667);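 also: Tsc2-/- p53-/- MEFs stably re-expressing wild-type Tsc2 exposed 24 h; series mostly up to about 38 µM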
Outline: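 Fixed-cell imaging of phospho-S6 (Ser235/236, Alexa-488) after 24 hrs of compound treatment at 37 degree Celsius. Signal was normalized to Hoechst, and thresholds from the highest and lowest wells split cells into % active versus % non-active.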

[6] = Cytometry Cell-Based qHTS for Inhibitors of the mTORC1 Signaling Pathway in MEF cells (AID 2668);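 also: Tsc2-/- p53-/- mouse embryonic fibroblasts stably re-expressing wild-type Tsc2; percent cells positive for phospho-rpS6 Ser235/236 relative to propidium iodide stain; series mostly up to about 38 µM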
Outline: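 Read-out: phospho-rpS6 Ser235/236 immunofluorescence normalized to propidium iodide intensity, scored as % active cells against a rapamycin (7.5 nM) threshold. Cells: Tsc2-/-, p53-/- MEFs stably expressing WT Tsc2, compound-treated 24 hrs at 37 degree Celsius.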

[7] = Validation screen for small molecules that induce DNA re-replication in MCF 10A normal breast cells (AID 463097); also: nearly all actives have a fitted effect of over 60% in size; also: potency is read from the fitted curve at half-maximal effect
Outline: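 250 MCF 10A cells/well; compound pin-transferred; 48 hr, 37 C, 5% CO2; Hoechst 40 min; imaged 405/500-530 nm. Hits = more high-intensity nuclei.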

[8] = biological target: Ubiquitin carboxyl-terminal hydrolase 2 (Homo sapiens) (UniProt O75604); assay: qHTS Validation Assay for Inhibitors of Ubiquitin-specific Protease USP2a Using CHOP2 as the Reporter (AID 463106)
Outline: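 Inhibition is expressed relative to NEM as the full-inhibition control, with concentration-response curves classed by fit quality, magnitude and activity. Enzyme (USP2 core, 10nM) meets 25nM Ub-CHOP2 after compound preincubation; readings are taken at 60min.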

[9] = biological target: DNA polymerase III PolC-type (Bacillus subtilis (strain 168)) (UniProt P13267); assay: qHTS Validation Assay for the Inhibitors of DNA Replication in Gram-Positive Bacteria (AID 485295);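 also: reconstituted holoenzyme with PolC plus beta clamp SSB and primase; PicoGreen fluorescence of double-stranded DNA made on primed circular M13 template; series mostly up to about 57 µM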
Outline: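 PicoGreen fluorescence (ex 480–485/em 535–540 nm) reports dsDNA synthesized on ssM13Gori template with dNTPs/NTPs. Enzyme: holoenzyme rebuilt from purified PolC, beta subunit, SSB and primase. Compound preincubated before substrate addition; RT throughout.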

[10] = biological target: Beta-2 adrenergic receptor (Homo sapiens) (UniProt P07550); assay: qHTS validation assay of beta-arrestin-biased ligands of beta2-adrenergic receptor (AID 485366)
Outline: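 Compound series up to 46 microM applied to beta2-AR/beta-arrestin Tango cells, 18 hr, 37 degrees C, 5% CO2. Read-out: tTA-driven luciferase luminescence, converted to %Activity; concentration-response curves assigned curve classes.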

[11] = Quantitative high throughput screen for delayed death inhibitors of the malarial parasite plastid, 96 hour incubation (AID 488745); also: nearly all actives have a fitted effect of over 70% in size; also: potency is read from the fitted curve at half-maximal effect
Outline: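 Two-generation (96 h) exposure of luciferase-reporter P. falciparum in erythrocytes, 2% hematocrit, 0.1% parasitemia final, 37 C, 5% CO2, RPMI 1640 with 0.5% Albumax. Growth inhibition scored by reduced luminescence.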

[12] = Quantitative high throughput screen for delayed death inhibitors of the malarial parasite plastid, 48 hour incubation (AID 488752); also: nearly all actives have a fitted effect of over 65% in size; also: potency is read from the fitted curve at half-maximal effect
Outline: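 Cultures: infected erythrocytes at final 2% hematocrit and 0.1% parasitemia in Albumax-supplemented RPMI. Parasites express integrated firefly luciferase. Incubation with compound lasts 48 h before luminescent detection of remaining reporter activity.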

[13] = Validation screen for inhibitors of Lassa infection (AID 463096; calls by dose curve; also: potency is read from the fitted curve at half-maximal effect)
[14] = biological target: Tumor susceptibility gene 101 protein (Homo sapiens) (UniProt Q99816); assay: qHTS Validation Assay for Iinhibitors of HIV-1 Budding by Blocking the Interaction of PTAP/TSG101 (AID 485342; calls by dose curve)
Outline: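 FP read-out: FITC-PTAP peptide, 50 nM final, binding Tsg101 binding domain, 10 uM final; 20 min r.t.; 10 mM HEPES pH 7.5, 0.15 M NaCl, 0.01% Tween 20, 3 mM EDTA, 0.1 mM TCEP.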

[15] = qHTS Validation Assay to Find Inhibitors of Chronic Active B-Cell Receptor Signaling (AID 485345; active = well fitted curve in the direction sought with a large enough effect in the main read-out, with a control signal flat, not every such curve was filed as active)
Outline: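 TMD8 ABC-DLBCL cells with dox-inducible green luciferase–IκBα fusion and red native luciferase; compounds 46 uM–3 nM, 4 h at 37C with doxycycline in 0.5% FBS IMDM. Green/red ratio normalized to basal and 10 uM MG-132.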

[16] = biological target: ATP-dependent 6-phosphofructokinase (Trypanosoma brucei brucei) (UniProt O15648); assay: qHTS Validation Assay to Find Inhibitors of T. brucei phosphofructokinase (AID 485368); also: potency is read from the fitted curve at half-maximal effect
Outline: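 qHTS format, up to 57 uM. PFK 1.25 nM; F6P 0.5 mM; ATP 0.1 mM; 5 mM MgCl2, 0.01% Tween20, 0.1% BSA; 0.1 M TEA pH 8.0; 45 min RT; ADP-Glo readout; no-enzyme control = full inhibition.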

Beta-2 adrenergic receptor (Homo sapiens), sequence (P07550 whole entry, looked up): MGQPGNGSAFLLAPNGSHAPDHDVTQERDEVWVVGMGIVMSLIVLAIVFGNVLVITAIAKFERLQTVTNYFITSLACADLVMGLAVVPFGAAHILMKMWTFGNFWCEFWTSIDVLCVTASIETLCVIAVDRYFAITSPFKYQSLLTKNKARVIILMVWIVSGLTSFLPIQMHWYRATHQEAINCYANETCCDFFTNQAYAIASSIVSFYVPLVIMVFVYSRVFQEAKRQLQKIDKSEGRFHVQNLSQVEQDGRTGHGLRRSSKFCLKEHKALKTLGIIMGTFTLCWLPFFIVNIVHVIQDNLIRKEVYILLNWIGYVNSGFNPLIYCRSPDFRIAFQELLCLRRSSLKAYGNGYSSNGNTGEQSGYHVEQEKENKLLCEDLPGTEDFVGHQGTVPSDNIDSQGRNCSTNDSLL
Tumor susceptibility gene 101 protein (Homo sapiens), sequence (Q99816 whole entry, looked up, the tested form may be a part): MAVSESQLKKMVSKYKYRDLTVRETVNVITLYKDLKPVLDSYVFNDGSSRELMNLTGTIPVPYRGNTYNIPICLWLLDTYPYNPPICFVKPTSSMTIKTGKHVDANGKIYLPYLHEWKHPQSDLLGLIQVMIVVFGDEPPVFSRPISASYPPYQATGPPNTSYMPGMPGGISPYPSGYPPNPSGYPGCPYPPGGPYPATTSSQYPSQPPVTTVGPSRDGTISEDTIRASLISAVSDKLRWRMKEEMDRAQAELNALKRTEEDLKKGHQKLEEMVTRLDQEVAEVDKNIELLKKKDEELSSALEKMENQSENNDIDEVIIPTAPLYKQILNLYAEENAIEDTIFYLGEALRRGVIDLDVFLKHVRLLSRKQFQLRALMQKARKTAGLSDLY
ATP-dependent 6-phosphofructokinase (Trypanosoma brucei brucei), sequence (O15648 whole entry, looked up): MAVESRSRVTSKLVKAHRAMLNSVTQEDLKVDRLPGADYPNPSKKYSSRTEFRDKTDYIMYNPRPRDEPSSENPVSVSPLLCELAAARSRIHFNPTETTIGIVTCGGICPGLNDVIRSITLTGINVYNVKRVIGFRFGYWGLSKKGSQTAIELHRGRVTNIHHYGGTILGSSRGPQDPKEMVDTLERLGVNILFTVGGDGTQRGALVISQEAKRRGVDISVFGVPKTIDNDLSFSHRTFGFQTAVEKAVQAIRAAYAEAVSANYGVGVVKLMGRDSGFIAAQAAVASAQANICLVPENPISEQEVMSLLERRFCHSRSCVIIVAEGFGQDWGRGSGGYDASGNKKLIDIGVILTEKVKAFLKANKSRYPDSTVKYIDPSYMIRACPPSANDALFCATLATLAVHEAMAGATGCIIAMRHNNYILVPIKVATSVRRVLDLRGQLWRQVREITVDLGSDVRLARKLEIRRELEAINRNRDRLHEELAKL
Ferritin light chain (Equus caballus), sequence (P02791 2-175 limits assumed): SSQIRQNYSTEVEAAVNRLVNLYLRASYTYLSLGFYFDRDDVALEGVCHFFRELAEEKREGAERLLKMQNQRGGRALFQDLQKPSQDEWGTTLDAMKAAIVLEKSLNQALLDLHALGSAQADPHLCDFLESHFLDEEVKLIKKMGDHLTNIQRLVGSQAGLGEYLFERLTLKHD
ATP-dependent DNA helicase Q1 (Homo sapiens), sequence (P46063 whole entry, looked up): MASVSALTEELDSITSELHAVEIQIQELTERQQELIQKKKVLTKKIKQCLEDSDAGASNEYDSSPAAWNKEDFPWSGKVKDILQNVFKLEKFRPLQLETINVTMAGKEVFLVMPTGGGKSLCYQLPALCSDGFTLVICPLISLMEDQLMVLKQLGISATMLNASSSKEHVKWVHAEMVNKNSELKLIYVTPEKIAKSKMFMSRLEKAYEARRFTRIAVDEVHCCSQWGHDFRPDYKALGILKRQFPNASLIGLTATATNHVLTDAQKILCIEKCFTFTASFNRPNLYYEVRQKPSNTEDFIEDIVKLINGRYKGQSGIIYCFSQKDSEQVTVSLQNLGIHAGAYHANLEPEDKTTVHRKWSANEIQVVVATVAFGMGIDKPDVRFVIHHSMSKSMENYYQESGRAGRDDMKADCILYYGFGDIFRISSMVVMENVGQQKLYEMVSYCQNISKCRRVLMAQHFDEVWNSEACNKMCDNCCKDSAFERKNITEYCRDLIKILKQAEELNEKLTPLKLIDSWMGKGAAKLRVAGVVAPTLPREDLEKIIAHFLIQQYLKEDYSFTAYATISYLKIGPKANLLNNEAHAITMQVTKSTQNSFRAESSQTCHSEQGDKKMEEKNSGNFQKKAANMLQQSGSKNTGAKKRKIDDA
Ubiquitin carboxyl-terminal hydrolase 2 (Homo sapiens), sequence (O75604 whole entry, looked up): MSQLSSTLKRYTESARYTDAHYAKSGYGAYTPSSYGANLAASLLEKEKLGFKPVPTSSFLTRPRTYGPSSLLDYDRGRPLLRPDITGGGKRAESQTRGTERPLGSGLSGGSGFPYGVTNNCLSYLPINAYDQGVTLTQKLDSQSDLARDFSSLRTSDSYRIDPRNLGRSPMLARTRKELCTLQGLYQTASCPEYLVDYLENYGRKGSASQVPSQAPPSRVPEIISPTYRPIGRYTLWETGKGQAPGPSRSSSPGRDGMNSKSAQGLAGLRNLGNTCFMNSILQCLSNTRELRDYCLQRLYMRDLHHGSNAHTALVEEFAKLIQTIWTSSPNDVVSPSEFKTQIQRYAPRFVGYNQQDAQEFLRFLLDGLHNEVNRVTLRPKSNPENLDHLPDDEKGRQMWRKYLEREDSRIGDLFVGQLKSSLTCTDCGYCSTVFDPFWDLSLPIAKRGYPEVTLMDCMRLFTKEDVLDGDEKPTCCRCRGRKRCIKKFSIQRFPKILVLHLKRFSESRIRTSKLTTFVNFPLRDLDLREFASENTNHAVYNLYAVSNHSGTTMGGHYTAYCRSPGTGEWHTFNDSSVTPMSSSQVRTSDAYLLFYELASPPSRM
DNA polymerase III PolC-type (Bacillus subtilis (strain 168)), sequence (P13267 whole entry, looked up): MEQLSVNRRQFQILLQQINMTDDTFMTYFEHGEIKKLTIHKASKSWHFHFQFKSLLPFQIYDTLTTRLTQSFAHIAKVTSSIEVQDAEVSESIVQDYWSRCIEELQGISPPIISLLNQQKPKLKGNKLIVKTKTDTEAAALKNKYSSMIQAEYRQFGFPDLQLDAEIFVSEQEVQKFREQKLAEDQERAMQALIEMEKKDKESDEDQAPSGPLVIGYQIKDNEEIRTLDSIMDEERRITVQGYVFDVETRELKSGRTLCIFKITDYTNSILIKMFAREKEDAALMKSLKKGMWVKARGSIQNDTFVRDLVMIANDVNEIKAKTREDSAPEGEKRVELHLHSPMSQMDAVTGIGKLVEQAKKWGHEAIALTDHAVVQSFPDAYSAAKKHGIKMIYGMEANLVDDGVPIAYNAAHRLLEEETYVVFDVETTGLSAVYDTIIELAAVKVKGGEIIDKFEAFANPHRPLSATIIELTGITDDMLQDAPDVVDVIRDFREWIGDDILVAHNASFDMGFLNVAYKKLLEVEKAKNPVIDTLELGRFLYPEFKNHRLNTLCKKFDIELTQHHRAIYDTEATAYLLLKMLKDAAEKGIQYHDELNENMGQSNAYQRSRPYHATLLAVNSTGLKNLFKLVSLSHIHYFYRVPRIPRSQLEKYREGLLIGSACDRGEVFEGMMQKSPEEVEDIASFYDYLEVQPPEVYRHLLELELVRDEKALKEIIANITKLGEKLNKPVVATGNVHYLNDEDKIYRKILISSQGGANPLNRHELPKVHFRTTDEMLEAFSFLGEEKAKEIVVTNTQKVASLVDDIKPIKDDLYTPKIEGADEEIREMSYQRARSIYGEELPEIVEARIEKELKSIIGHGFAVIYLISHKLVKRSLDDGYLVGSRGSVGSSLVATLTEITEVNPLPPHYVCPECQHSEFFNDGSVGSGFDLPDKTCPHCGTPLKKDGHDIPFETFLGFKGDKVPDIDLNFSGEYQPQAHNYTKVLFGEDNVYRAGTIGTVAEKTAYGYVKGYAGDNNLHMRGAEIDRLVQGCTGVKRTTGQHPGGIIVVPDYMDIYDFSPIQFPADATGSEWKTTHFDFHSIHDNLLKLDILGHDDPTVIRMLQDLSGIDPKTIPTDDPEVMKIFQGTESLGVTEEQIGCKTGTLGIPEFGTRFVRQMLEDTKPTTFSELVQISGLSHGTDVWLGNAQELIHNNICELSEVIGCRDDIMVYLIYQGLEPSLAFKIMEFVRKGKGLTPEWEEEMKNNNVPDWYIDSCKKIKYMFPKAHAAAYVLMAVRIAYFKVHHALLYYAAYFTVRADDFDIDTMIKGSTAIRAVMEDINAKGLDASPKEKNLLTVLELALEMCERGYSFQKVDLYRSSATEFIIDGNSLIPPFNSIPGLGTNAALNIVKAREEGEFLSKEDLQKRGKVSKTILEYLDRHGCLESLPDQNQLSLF

Structure (SMILES) | outcome [1] | Potency [2] | Potency [3] | Potency [4] | Potency [5] | Potency [6] | Potency [7] | Potency [8] | Potency [9] | outcome [10] | Potency [11] | Potency [12] | Potency [13] | outcome [14] | Potency [15] | Potency [16]
O=[N+]([O-])c1ccc2nc(N3CCNCC3)ccc2c1 | inactive | inactive | inactive | inactive | inactive | inactive | inactive | inactive | inactive | inactive | inactive | inactive |  |  |  | 
CN1CCc2cccc(Cl)c2CC1 | inactive | inactive | inactive | inactive | inactive | inactive | inactive |  | inactive | inactive | inactive | inactive | inactive | inactive | inactive | 
CC(N)Cc1c[nH]c2ccc(O)cc12 (stereo not given) | inactive | inactive | inactive | inactive | inactive | inactive | inactive | inactive | inactive | inactive |  | inactive | inactive |  | inactive | inactive
CCCN1CC[C@@H]2c3cc(O)ccc3CC[C@@H]21 | inactive | inactive | inactive | inactive | inactive | inactive | inactive | inactive | inactive |  | inactive | inactive | inactive | inactive | inactive | inactive
C[C@@H]1O[C@H](C[N+](C)(C)C)CS1 | inactive | inactive | inactive | inactive | inactive | inactive | inactive | inactive | inactive |  |  | inactive | inactive | inactive | inactive | inactive
NC(=O)c1cc(N2CC2)c([N+](=O)[O-])cc1[N+](=O)[O-] | inactive | inactive | inactive | inactive | inactive | inactive | inactive | inactive | inactive |  | inactive | inactive | inactive | inactive | inactive | inactive
C[Se]C[C@H](N)C(=O)O | inactive | inactive | inactive | inactive | inactive | inactive | inactive |  | inactive | inactive | inactive | inactive | inactive |  | inactive | inactive
N#CC(C#N)=Cc1cc(O)c(O)c(O)c1 | inactive | inactive |  |  |  |  | inactive |  |  |  |  | inactive | inactive |  |  | 
Cc1c2ccncc2c(C)c2c1[nH]c1ccccc12 | inactive | 10 µM (active) |  |  | inactive |  | 7.08 µM (active) |  |  |  | 1.17 µM (active) | 1.85 µM (active) |  | inactive |  | 
N[C@@]1(C(=O)O)CC[C@@H](C(=O)O)C1 | inactive | inactive |  | inactive |  | inactive | inactive | inactive | inactive |  | inactive | inactive | inactive | inactive | inactive | 
CC(Cc1ccc(OCC(=O)O)cc1)NCC(O)c1cccc(Cl)c1 (stereo not given) | inactive | inactive | inactive | inactive |  | inactive | inactive | inactive | inactive | inactive | inactive | inactive | inactive | inactive | inactive | inactive
NC(Cc1ccc(N(CCCl)CCCl)cc1)C(=O)O (stereo not given) | inactive | inactive | inactive | inactive |  | inactive | inactive |  | inactive |  | 14.7 µM (active) | 8.28 µM (active) | 8.91 µM (active) | inactive |  | inactive
N[C@@H](CCl)C(=O)O | inactive | inactive | inactive | inactive |  | inactive | inactive | inactive | inactive |  | inactive | inactive | inactive |  | inactive | inactive
COc1ccc2[nH]c3c(c2c1)CCNC3 | inactive |  | inactive | inactive |  | inactive | inactive | inactive | inactive | inactive | inactive | inactive | inactive | inactive | inactive | inactive
CNC(=O)OCC[N+](C)(C)C | inactive | inactive |  |  |  |  | inactive |  |  |  |  | inactive | inactive |  |  | 
C[N+]1(C)CCC(OC(=O)C(c2ccccc2)c2ccccc2)CC1 | inactive | inactive |  |  |  |  | inactive |  |  |  | 2.08 µM (active) | 9.28 µM (active) | inactive |  |  | 
CC(C)NP(=O)(NC(C)C)OP(=O)(NC(C)C)NC(C)C | inactive | inactive | inactive | inactive |  | inactive | inactive | inactive | inactive | inactive |  | inactive | inactive | inactive | inactive | 
CC(N)[C@H](O)c1ccc(O)c(O)c1 (stereo not given in full) | inactive | inactive | inactive | inactive |  |  | inactive |  | inactive | inactive | inactive | inactive | inactive | inactive | inactive | 5.36 µM (active)
CN1C2CCC1CC(OC(c1ccccc1)c1ccc(Cl)cc1)C2 (stereo not given) | inactive | inactive |  |  |  |  |  |  |  |  | 0.147 µM (active) | 6.57 µM (active) | 8.91 µM (active) |  |  | 
COc1ccc2c(c1OC)C(=O)OC2C1c2cc3c(cc2CCN1C)OCO3 (stereo not given) | inactive | inactive |  |  |  |  | inactive |  |  |  |  |  | inactive |  |  | 
CC1(C(=O)O)C2CCC(O2)C1(C)C(=O)O (stereo not given) | inactive | inactive | 13.1 µM (active) | 18.5 µM (active) |  |  |  | inactive | inactive | inactive | 3.29 µM (active) | 5.22 µM (active) |  |  |  | inactive
CCCN(CCC)C1Cc2cc(OC)c(OC)cc2C1 | inactive | inactive | inactive | inactive |  | inactive | inactive |  | inactive | inactive | inactive | inactive | inactive | inactive | inactive | 
